aSyn 5UTR act: Activators via SNCA 5'UTR binding, MLPCN. activity score, % (tested at 7.5 µM), hits read low. 7.1% of 300,000 active. alpha-synuclein 5'UTR reporter, activators screen; in the data active = activity score below about -60%
* marks the source's active call; other numbers are inactive results. The list is a sample of the results.

SMILES	aSyn 5UTR act
CCSc1ccc(-c2cccc([N+](=O)[O-])c2)nn1	-89.0*
C=CCn1c(O)c(N=NC(=S)Nc2ccccc2F)c2ccccc21	67.4
O=C(Nc1nccs1)c1ccc2ccccc2c1	-114.2*
Cn1c(=O)c(C(=O)Nc2ccccc2S(N)(=O)=O)c(O)c2ccccc21	-63.6*
Clc1ccc(-c2nc3ccccn3c2CN2CCCCC2)cc1	-101.4*
COc1ccc(C=Nc2cccc3c(=O)[nH][nH]c(=O)c23)c2ccccc12	-67.4*
CS(=O)(=O)c1nc(-c2ccc(F)cc2)cc(C(F)(F)F)n1	-125.8*
C(=N\Nc1nc2ccccc2[nH]1)/c1ccncc1	-147.4*
CCSc1nc2c(cnn2-c2ccccc2)c(=O)n1N	-105.4*
CCOC(=O)C(C)Oc1cccc2c(=O)n(CC(=O)NCc3ccccc3)ccc12 (stereo not given)	72.6
COc1cc2c(cc1NC(=O)c1ccco1)CCCC2	-278.5*
Fc1ccc(N2Cc3ccsc3C=N2)cc1	-64.0*
Cc1ccc(C(NC(=O)NCCCN2CCOCC2)=C(Cl)Cl)cc1F	-69.5*
Oc1ccccc1-c1nnc(COc2ccc(Cl)cc2Cl)o1	-170.1*
CC(C)=CC(=O)NCCc1ccccc1	-63.8*
CCSc1cnn(-c2ccccc2)c(=O)c1Cl	-92.5*
c1ccc(-c2ccc(-c3[nH]ncc3CN3CCC(N4CCSCC4)CC3)cc2)cc1	-143.3*
CCS(=O)(=O)Nc1cccc(-c2nc3cccnc3s2)c1C	-98.5*
O=C(NC(=O)c1ccc(Cl)cc1)OC1CCCCC1	-91.5*
O=C(N/N=C/c1cc(Br)ccc1O)c1ccccc1Cl	67.1
Cc1ccc(N=C2N=C(N)c3ccccc32)cc1C	-78.2*
COc1ccc(OC)c2sc(N(CCN(C)C)C(=O)/C=C/c3cccs3)nc12	54.1
CC(C)c1ccc(NC(=O)[C@@H]2CCC(=O)N2C2OC(=O)c3ccccc32)cc1 (stereo not given in full)	-79.3*
CC1CCc2nc3sc4c(c3c(N)c2C1)CCCC4 (stereo not given)	-132.1*
O=C(Nc1cccnc1Cl)c1cc(-c2ccco2)on1	-80.3*
SMILES	aSyn 5UTR act
Cc1[nH]c2ccccc2c1/C=C/c1nc2ccccc2c(=O)[nH]1	-98.2*
CC(C)c1ccc(N(CC(=O)NCCSC(C)(C)C)S(C)(=O)=O)cc1	-83.5*
C=C(C)c1sc(-c2ccc(Cl)cc2)nc1C	-223.1*
COC(=O)CCS(=O)(=O)c1nc(-c2ccccc2)cc(C(F)(F)F)n1	-73.2*
COc1ccc2oc(C(=O)Nc3ccc(C)cn3)c(C)c2c1	-124.2*
O=C(Oc1ccc(-c2cnc3ccccc3n2)cc1)c1cc([N+](=O)[O-])ccc1Cl	-176.0*
COc1cc(C2c3cc4c(cc3C(OC3OC5COC(c6cccs6)OC5C(O)C3O)C3COC(=O)C23)OCO4)cc(OC)c1O (stereo not given)	81.7
CCOc1ccc(NC(=O)c2cccc3ccccc23)cc1	-318.2*
Cc1ccc2nc(SCn3nnc4ccccc4c3=O)[nH]c2c1	-139.4*
CC1(C)Cc2c(sc3nc(N/N=C/c4ccccc4)[nH]c(=O)c23)CO1	-78.0*
Cc1nc2ccc(NC(=O)N(C)c3ccccc3)cc2s1	-119.5*
Cn1c(SCc2ccccc2)nnc1-c1ccco1	-119.7*
CCN(Cc1ccccc1)S(=O)(=O)c1ccc(C(=O)Nc2nnc(-c3ccccc3OC)o2)cc1	66.6
O=C(c1cc2ccccc2o1)c1cccs1	-134.4*
CCOC(=O)C1(Cc2ccccc2Cl)CCN(C(=O)c2cc(C)on2)CC1	-83.5*
COc1ccc(/C(C)=N/Nc2ccccc2Cl)c(O)c1	-102.4*
COc1ccc(C2=NN(C(C#N)c3ccc(OC)cc3)C(c3ccccc3)C2)cc1 (stereo not given)	-249.7*
O=C(COc1ccccc1-c1ccccc1)N/N=C/c1cccc2ccccc12	75.3
CC1(C)C=Cc2cc(-c3coc4cc(O)cc(O)c4c3=O)cc(O)c2O1	-149.4*
NC(=O)COc1ccc2cc(-c3ccc(F)cc3)c(=O)oc2c1	-74.8*
CCOC(=O)C(=CN=C(N)Nc1nc2ccccc2o1)C(=O)OCC	-118.9*
CCCC(=O)Nc1ccc(-c2nc3ncccc3o2)cc1	-181.2*
N#C/C(=C\c1ccco1)Sc1nc2ccccc2s1	-83.6*
Cn1nnnc1N=N/C(=N/Nc1ccccc1)c1ccccc1	103.6
O=c1[nH]cccc1-c1nc2ccccc2[nH]1	-131.7*
SMILES	aSyn 5UTR act
CC1CCC2(CC1)Nc1ccccc1C(=O)N2c1ccccc1 (stereo not given)	-104.7*
COC(=O)C1C(=O)C(C(=O)/C=C/c2ccccc2)C(=O)CC1(C)C (stereo not given)	-133.9*
COc1ccnc(Oc2ccc(C)cc2)c1C#N	-80.5*
COc1ccc2c(c1)CC/C2=N\NC(=O)c1ccccc1	-111.3*
O=C(Nc1cccc(N2CCCC2)c1)c1cccs1	-66.0*
CCN(CC)c1ccc(/C=C/c2ccc3ccc(OC)cc3[n+]2CC)cc1	-86.5*
Cc1cc([N+](=O)[O-])ccc1NC(=O)c1cc2ccccc2o1	-115.2*
COc1cccc(-c2nc(-c3ccc(C(=O)O)cc3)no2)c1	-96.0*
N/C(=N\OC(=O)c1ccc2ccccc2c1)c1ccc(Br)cc1	-103.3*
CCOC(=O)COc1cccc2c(=O)n(CC(=O)NCc3ccc(F)cc3)ccc12	75.2
COc1cc(NC(=O)C(C)C)ccc1NC(=O)c1ccco1	-92.1*
CCOc1ccc(/C=C/C(=O)CCC(=O)O)cc1	-78.8*
CC1CC1C(=O)OCC(=O)Nc1ccc(N=Nc2ccccc2)cc1 (stereo not given)	-107.2*
O=C(NC(=S)NCCc1ccccc1)c1ccccc1	-115.4*
O=C(N/N=C\C=C\c1ccco1)c1cc(-c2ccc3ccccc3c2)n[nH]1	-145.7*
Cc1n[nH]c(C)c1CCOc1ccc(C(C)C)cc1	-83.8*
O=C(CCl)N(c1ccccc1)C1CCCCC1	110.0
CCN1C(=Nc2ccc(Cl)cc2)SC/C1=C\C(=O)OC	-80.6*
CS(=O)(=O)N1CCN(c2ccc(NC(=O)c3ccc(Br)o3)cc2)CC1	-123.4*
O=c1[nH]c2ccccc2c2nc3ccccn3c12	-113.3*
CCCc1cc(C(=O)Nc2cc(Br)ccc2O)no1	-144.8*
CCCc1cc(NC(=O)CCl)n(-c2ccccc2)n1	-79.4*
Nc1c(C(=O)O)cnc2c(-c3ccc(Cl)cc3)cnn12	-72.0*
CCOC(=O)c1csc(NC(=O)c2cc(=O)c3ccccc3o2)n1	-68.5*
CCS(=O)(=O)c1ccc(OC)c(N=Nc2ccc(O)c3ncccc23)c1	65.8
SMILES	aSyn 5UTR act
CC(=O)n1cc(N(C(=O)CCl)c2ccccc2)c2ccccc21	106.3
Cc1ccc(-c2nnc(Cc3ccc(Cl)cc3)o2)cc1	-84.6*
CC(C)(C)c1cc(C(=O)N/N=C/c2ccco2)n[nH]1	-146.1*
CC(=O)c1ccc(OCc2cc(C(=O)N(C)CCOc3ccc(C)cc3)no2)cc1	-170.1*
Oc1ccc(Br)cc1-c1cc(-c2ccccc2F)[nH]n1	-74.2*
c1ccc(NCc2nc(-c3ccccc3)no2)cc1	-133.0*
CCCc1nc2oc3ccccc3c(=O)c2c(=O)n1-c1ccc(C)cc1	-83.9*
c1ccc(-c2csc(-n3cccn3)n2)cc1	-130.4*
COc1ccc(CNC(=O)c2noc3c2CCCC3)cc1	-102.7*
COc1ccc(NC(=O)c2sc(SC)nc2N)cc1	-196.9*
COc1ccc(CNc2ncc(-c3ccc(F)cc3)n2C)c2ccccc12	65.1
